Inconclusive results are not listed. The source made the active and inactive calls. Unless noted, the call rests on the fitted dose curve; in most records, active means well fitted curve in the direction sought with a large enough effect in the repeat runs; inconclusive means weak or mixed curves; inactive means no such curve, though single readings can be large; an effect the other way counts as inactive or inconclusive.
Tests used:
[1] = qHTS assay to identify aromatase inhibitors - cell viability counter screen (AID 743084);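 further: cells stimulated with testosterone during compound exposure; nearly all actives have a fitted effect of over 55% in size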; further: potency means the concentration at half of the fitted maximal effect
[2] = target: Aryl hydrocarbon receptor (Homo sapiens) (UniProt P35869); experiment: qHTS assay to identify small molecule that activate the aryl hydrocarbon receptor (AhR) signaling pathway (AID 743085); further: nearly all actives have a fitted effect of over 15% in size; further: potency means the concentration at half of the fitted maximal effect;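 on activation: HG2L7.5c1 human HepG2 liver cells with stably integrated DRE-driven firefly reporter; series mostly up to about 70 µM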
Outline: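 HepG2 cells (HG2L7.5c1) stably carrying a firefly luciferase reporter driven by 20 dioxin responsive elements were exposed to compound for 24 h at 37C after a 5 h settling period; luminescence rise (ONE-Glo) indicated activation.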

[3] = qHTS assay to identify small molecule that activate the aryl hydrocarbon receptor (AhR) signaling pathway - cell viability counter screen (AID 743086); further: nearly all actives have a fitted effect of over 45% in size; further: potency means the concentration at half of the fitted maximal effect
Outline: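 HepG2-AhR-luc (HG2L7.5c1) cells, 4000/well, treated 24 h at 37 C with compound; viability measured as CellTiter-Fluor fluorescence after 30 min in the same wells as the luciferase read.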

[4] = target: Peroxisome proliferator-activated receptor gamma (Homo sapiens) (UniProt P37231); experiment: qHTS assay to identify small molecule agonists of the peroxisome proliferator-activated receptor gamma (PPARg) signaling pathway (AID 743094; active means well fitted activation curve with a large enough effect in the signal ratio in the repeat runs, not every such curve was filed as active; the % refers to the signal ratio)
Outline: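 Compounds dissolved in DMSO were added to PPARg UAS-bla HEK293H cells for 17 h at 37C, and reporter expression was quantified by fluorescence intensity after 1 h with LiveBLAzer B/G FRET substrate.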

[5] = qHTS assay to identify small molecule antagonists of the peroxisome proliferator-activated receptor gamma (PPARg) signaling pathway - cell viability counter screen (AID 743194); further: nearly all actives have a fitted effect of over 55% in size
Outline: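 Cytotoxicity counter screen in PPARg-bla HEK293H cells, same wells as reporter assay. Compounds plus 50 nM rosiglitazone (final) for 17 h at 37 C, then viability read by CellTiter-Glo luminescence.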

[6] = qHTS assay for small molecule agonists of the antioxidant response element (ARE) signaling pathway (AID 743202; active means well fitted activation curve with a large enough effect in the signal ratio in the repeat runs, not every such curve was filed as active; the % refers to the signal ratio; further: potency means the concentration at half of the fitted maximal effect)
Outline: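 Agonist mode reporter screen: HepG2 cells with ARE-controlled beta-lactamase are incubated with test compounds for 16 h at 37 C, and beta-lactamase activity is measured as fluorescence of cleaved B/G FRET substrate.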

[7] = qHTS assay for small molecule agonists of the antioxidant response element (ARE) signaling pathway - cell viability counter screen (AID 743203; calls by dose curve; further: nearly all actives have a fitted effect of over 55% in size)
Outline: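 Following 16 hrs of compound treatment at 37C, HepG2 cells with an ARE-controlled beta-lactamase gene were lysed with CellTiter-Glo. Luminescence was read after 30 min at room temperature.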

[8] = qHTS assay for small molecule activators of the heat shock response signaling pathway - cell viability counter screen (AID 743209); further: nearly all actives have a fitted effect of over 50% in size; further: potency means the concentration at half of the fitted maximal effect
Outline: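 Readout: CellTiter-Glo luminescence, 30 min at room temperature. System: HSE-bla HeLa cells, 1500/well, plated overnight. Treatment: compounds in DMSO, 5 h at 37 C.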

[9] = qHTS assay for small molecule activators of the heat shock response signaling pathway (AID 743210; active means well fitted activation curve with a large enough effect in the signal ratio in the repeat runs, with a control signal flat, not every such curve was filed as active; the % refers to the signal ratio;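 further: HeLa cells with beta-lactamase reporter driven by heat shock elements; series mostly up to about 63 µM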)
Outline: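 Quantitative high-throughput format using an engineered HeLa line in which heat shock response elements drive beta-lactamase; after 5 h with compound, cells received a B/G FRET substrate and fluorescence was read.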

[10] = qHTS assay to identify small molecule agonists of the peroxisome proliferator-activated receptor delta (PPARd) signaling pathway - cell viability counter screen (AID 743211); further: nearly all actives have a fitted effect of over 55% in size; further: potency means the concentration at half of the fitted maximal effect
Outline: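 PPARd-bla HEK293H cells (UAS-beta-lactamase reporter) were treated with compounds for 17 h at 37 C. Viability was then read in the same wells by CellTiter-Glo luminescence after 30 min at room temperature.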

[11] = target: Peroxisome proliferator-activated receptor delta (Homo sapiens) (UniProt Q03181); experiment: qHTS assay to identify small molecule agonists of the peroxisome proliferator-activated receptor delta (PPARd) signaling pathway (AID 743212; calls by dose curve)
Outline: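 Quantitative high-throughput agonist screen in a HEK293H beta-lactamase reporter line under UAS control. Compounds in DMSO, at 37 C. Fluorescence read after 2 h with FRET substrate at room temperature.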

[12] = target: Peroxisome proliferator-activated receptor delta (Homo sapiens) (UniProt Q03181); experiment: qHTS assay to identify small molecule antagonists of the peroxisome proliferator-activated receptor delta (PPARd) signaling pathway (AID 743215; active means well fitted inhibition curve with a large enough effect in the signal ratio in the repeat runs, not every such curve was filed as active; the % refers to the signal ratio;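 further: cells stimulated with agonist L165041 at 300 nM final during compound exposure; series mostly up to about 62 µM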)
Outline: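 HEK293H UAS-bla, PPARd; agonist L165041 300 nM final with cpd in DMSO; 37 C 17 h; FRET substrate, RT 2 h; fluorescence intensity.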

[13] = target: Bile acid receptor (Homo sapiens) (UniProt Q96RI1); experiment: qHTS assay to identify small molecule agonists of the farnesoid-X-receptor (FXR) signaling pathway (AID 743220; active means well fitted activation curve with a large enough effect in the signal ratio in the repeat runs, not every such curve was filed as active; the % refers to the signal ratio)
Outline: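 Beta-lactamase reporter under UAS control in GeneBLAzer FXR HEK 293T cells (5000/well) measured with LiveBLAzer FRET substrate after 2 h at room temperature. Compound exposure lasted 16 h at 37C.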

[14] = qHTS assay to identify small molecule antagonists of the farnesoid-X-receptor (FXR) signaling pathway - cell viability counter screen (AID 743221; active means well fitted cell-killing curve with a large enough effect in the repeat runs, not every such curve was filed as active; further: nearly all actives have a fitted effect of over 50% in size)
Outline: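 FXR-UAS-bla HEK 293T cells were treated with test compounds plus chenodeoxycholic acid (50 uM final) for 16 h at 37 C. Cell viability in the same wells was then read as CellTiter-Glo luminescence after 30 min at room temperature.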

[15] = target: Vitamin D3 receptor (Homo sapiens) (UniProt P11473); experiment: qHTS assay to identify small molecule antagonists of the vitamin D receptor (VDR) signaling pathway (AID 743223; active means well fitted inhibition curve with a large enough effect in the signal ratio in the repeat runs, not every such curve was filed as active; the % refers to the signal ratio)
Outline: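 VDR-bla cells were plated, incubated 4 h at 37C, then given compound and 1alpha,25-dihydroxyvitamin D3 (3 nM final). After 16 h at 37C, LiveBLAzer B/G FRET substrate was added for 2 h at room temperature and fluorescence read.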

[16] = target: Peroxisome proliferator-activated receptor gamma (Homo sapiens) (UniProt P37231); experiment: qHTS assay to identify small molecule antagonists of the peroxisome proliferator-activated receptor gamma (PPARg) signaling pathway (AID 743191; calls by dose curve; further: series mostly up to about 63 µM; nearly all actives have a fitted effect of over 30% in size)
Outline: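 GeneBLAzer PPARg UAS-bla HEK293H cells, 5 h post-plating, exposed to compounds 17 h at 37C. LiveBLAzer B/G FRET substrate added for 1 h at room temperature; beta-lactamase reporter read by fluorescence intensity.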

[17] = qHTS assay to identify small molecule antagonists of the peroxisome proliferator-activated receptor delta (PPARd) signaling pathway - cell viability counter screen (AID 743213); further: nearly all actives have a fitted effect of over 50% in size; further: potency means the concentration at half of the fitted maximal effect
Outline: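 Cytotoxicity counter screen: CellTiter-Glo luminescence read 30 min after addition, in the same wells as the reporter assay. There, PPARd UAS-bla HEK293H cells (3000/well) were treated 17 h at 37 C with compound and 300 nM L165041.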

[18] = qHTS assay to identify small molecule agonists of the farnesoid-X-receptor (FXR) signaling pathway - cell viability counter screen (AID 743218); further: nearly all actives have a fitted effect of over 45% in size; further: potency means the concentration at half of the fitted maximal effect
Outline: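 Parallel cytotoxicity test: compound-treated (16 h, 37 C) HEK 293T FXR-bla reporter cells were lysed with CellTiter-Glo and luminescence recorded.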

[19] = target: Vitamin D3 receptor (Homo sapiens) (UniProt P11473); experiment: qHTS assay to identify small molecule agonists of the vitamin D receptor (VDR) signaling pathway (AID 743222; calls by dose curve)
Outline: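 In VDR-bla cells, compound-induced beta-lactamase expression is quantified by FRET substrate fluorescence. Treatment lasts 16 h at 37C; substrate develops 2 h at room temperature.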

Measured: Potency

Chain of Aryl hydrocarbon receptor (Homo sapiens) (P35869 whole entry, looked up): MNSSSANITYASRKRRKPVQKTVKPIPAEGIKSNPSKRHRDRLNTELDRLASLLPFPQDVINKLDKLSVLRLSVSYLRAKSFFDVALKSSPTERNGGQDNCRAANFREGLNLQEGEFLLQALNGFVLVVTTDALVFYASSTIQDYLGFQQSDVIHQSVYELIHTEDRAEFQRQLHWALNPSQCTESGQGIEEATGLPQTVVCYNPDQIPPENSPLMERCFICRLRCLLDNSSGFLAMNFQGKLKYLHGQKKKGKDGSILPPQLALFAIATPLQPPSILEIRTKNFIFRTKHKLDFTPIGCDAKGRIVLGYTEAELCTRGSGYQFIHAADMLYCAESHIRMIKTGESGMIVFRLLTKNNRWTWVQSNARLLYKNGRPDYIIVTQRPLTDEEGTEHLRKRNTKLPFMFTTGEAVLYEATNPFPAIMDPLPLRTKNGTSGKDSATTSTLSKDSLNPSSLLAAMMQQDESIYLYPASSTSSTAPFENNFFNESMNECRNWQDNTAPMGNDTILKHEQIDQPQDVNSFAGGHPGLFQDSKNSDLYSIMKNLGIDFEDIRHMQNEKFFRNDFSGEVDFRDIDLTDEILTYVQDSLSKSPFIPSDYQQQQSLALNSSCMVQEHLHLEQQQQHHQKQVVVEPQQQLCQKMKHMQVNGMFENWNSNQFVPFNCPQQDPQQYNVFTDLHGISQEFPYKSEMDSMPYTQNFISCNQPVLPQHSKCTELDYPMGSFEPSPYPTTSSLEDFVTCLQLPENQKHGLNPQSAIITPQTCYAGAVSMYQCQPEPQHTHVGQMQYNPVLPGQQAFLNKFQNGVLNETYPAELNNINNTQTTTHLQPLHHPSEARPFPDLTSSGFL
Chain of Peroxisome proliferator-activated receptor delta (Homo sapiens) (Q03181 whole entry, looked up): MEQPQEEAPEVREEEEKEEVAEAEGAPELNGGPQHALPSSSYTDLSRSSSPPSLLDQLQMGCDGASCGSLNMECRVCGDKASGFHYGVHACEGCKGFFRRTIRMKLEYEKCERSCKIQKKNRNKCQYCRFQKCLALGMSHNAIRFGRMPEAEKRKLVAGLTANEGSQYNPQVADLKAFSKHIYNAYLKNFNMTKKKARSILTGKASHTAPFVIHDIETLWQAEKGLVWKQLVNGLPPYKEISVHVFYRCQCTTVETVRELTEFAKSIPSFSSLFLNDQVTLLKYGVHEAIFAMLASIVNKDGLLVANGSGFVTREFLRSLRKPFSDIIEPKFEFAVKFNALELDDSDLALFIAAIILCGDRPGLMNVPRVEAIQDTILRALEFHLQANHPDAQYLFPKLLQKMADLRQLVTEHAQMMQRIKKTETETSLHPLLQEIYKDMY
Chain of Bile acid receptor (Homo sapiens) (Q96RI1 whole entry, looked up): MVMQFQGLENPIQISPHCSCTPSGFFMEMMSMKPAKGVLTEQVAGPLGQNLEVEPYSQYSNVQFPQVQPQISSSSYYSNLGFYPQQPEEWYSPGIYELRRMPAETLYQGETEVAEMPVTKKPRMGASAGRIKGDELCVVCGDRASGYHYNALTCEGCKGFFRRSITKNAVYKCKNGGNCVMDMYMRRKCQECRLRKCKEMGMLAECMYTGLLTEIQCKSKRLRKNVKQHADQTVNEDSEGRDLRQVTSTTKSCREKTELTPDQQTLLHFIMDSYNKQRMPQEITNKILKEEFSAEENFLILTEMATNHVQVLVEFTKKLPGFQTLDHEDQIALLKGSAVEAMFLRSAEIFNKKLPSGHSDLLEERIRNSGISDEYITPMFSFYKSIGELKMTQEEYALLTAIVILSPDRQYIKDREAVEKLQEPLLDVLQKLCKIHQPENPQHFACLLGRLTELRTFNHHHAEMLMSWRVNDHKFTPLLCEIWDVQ
Chain of Peroxisome proliferator-activated receptor gamma (Homo sapiens) (P37231 whole entry, looked up): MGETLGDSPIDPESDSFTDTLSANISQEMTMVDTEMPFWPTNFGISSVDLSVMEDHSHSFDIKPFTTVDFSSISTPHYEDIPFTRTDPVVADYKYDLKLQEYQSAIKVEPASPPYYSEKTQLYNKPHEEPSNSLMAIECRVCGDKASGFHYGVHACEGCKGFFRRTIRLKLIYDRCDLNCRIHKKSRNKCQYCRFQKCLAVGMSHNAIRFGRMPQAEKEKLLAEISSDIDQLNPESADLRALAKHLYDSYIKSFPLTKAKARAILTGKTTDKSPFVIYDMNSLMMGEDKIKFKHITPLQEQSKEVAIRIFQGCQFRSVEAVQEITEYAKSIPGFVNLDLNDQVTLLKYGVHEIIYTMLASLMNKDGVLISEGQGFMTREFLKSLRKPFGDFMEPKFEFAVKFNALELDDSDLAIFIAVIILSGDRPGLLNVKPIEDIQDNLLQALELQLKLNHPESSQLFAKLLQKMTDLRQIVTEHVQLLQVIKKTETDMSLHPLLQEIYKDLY
Chain of Vitamin D3 receptor (Homo sapiens) (P11473 whole entry, looked up): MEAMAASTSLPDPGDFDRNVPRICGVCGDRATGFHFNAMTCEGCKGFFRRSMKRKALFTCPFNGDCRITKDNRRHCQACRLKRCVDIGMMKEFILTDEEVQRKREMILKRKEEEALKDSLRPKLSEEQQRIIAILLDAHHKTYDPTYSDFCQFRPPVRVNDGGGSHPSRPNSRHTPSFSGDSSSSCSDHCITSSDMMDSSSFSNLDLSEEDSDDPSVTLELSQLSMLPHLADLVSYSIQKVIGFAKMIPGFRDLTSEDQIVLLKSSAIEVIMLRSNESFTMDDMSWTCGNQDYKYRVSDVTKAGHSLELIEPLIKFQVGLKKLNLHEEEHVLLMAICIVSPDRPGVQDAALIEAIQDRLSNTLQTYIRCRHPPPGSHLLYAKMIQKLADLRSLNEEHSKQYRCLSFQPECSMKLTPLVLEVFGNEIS

CCCCCCCC/C=C\CCCCCCCC(=O)OCCOC(=O)CCCCCCC/C=C\CCCCCCCC
inactive: [1] | [2] | [3] | [4] | [5] | [6] | [7] | [8] | [9] | [10] | [11] | [12] | [13] | [14] | [15]

COC(=O)CC#N
inactive: [1] | [2] | [3] | [4] | [16] | [5] | [6] | [7] | [8] | [9] | [10] | [17] | [18] | [14]

Cc1cn[nH]c1
inactive: [1] | [2] | [3] | [4] | [16] | [5] | [6] | [7] | [8] | [9] | [10] | [11] | [17] | [12] | [18] | [14]

NCCCCCCNCCCCCCN
inactive: [1] | [2] | [3] | [4] | [16] | [5] | [7] | [8] | [9] | [10] | [11] | [17] | [12] | [18] | [13] | [14] | [19] | [15]

CSc1c(Cl)c(Cl)c(Cl)c(Cl)c1Cl
active: [10] 54.6 µM
inactive: [1] | [2] | [3] | [4] | [17] | [13] | [14] | [15]

S=C(SSSSSSC(=S)N1CCCCC1)N1CCCCC1
active: [1] 0.379 µM | [3] 2.39 µM | [8] 0.0763 µM | [10] 0.108 µM | [17] 0.382 µM
inactive: [2] | [4] | [16] | [5] | [7] | [13] | [15]

Clc1ccc(C(Cn2ccnc2)OCc2ccsc2Cl)c(Cl)c1 (configuration not stated)
inactive: [1] | [2] | [4] | [8] | [17]
active: [3] 26.6 µM | [10] 29.8 µM | [18] 18.8 µM

Cc1cccc(Br)c1
inactive: [1] | [2] | [3] | [4] | [16] | [5] | [6] | [7] | [8] | [9] | [10] | [11] | [17] | [12] | [18] | [14]

O=C(O)c1cccc(Cl)n1
inactive: [1] | [2] | [3] | [4] | [5] | [7] | [11] | [18] | [14]

O=Nc1ccc(NO)cc1
active: [2] 31.9 µM | [6] 6.36 µM
inactive: [1] | [3] | [16] | [5] | [7] | [8] | [9] | [10] | [11] | [18] | [14]

CCO[Si](CCCSSSSCCC[Si](OCC)(OCC)OCC)(OCC)OCC
inactive: [1] | [2] | [3] | [4] | [5] | [6] | [7] | [8] | [9] | [17] | [18] | [14]

C(=C/c1ccccc1)/c1ccccc1
inactive: [1] | [2] | [3] | [4] | [16] | [5] | [7] | [8] | [9] | [10] | [11] | [12] | [18] | [13] | [14] | [19] | [15]

Oc1ccc(-c2ccccc2)c(Cl)c1
inactive: [1] | [2] | [3] | [4] | [7] | [8] | [10] | [11] | [12] | [18] | [14] | [15]

CCCCCCCCCCCCCCCC
inactive: [1] | [2] | [3] | [4] | [16] | [5] | [7] | [8] | [9] | [10] | [11] | [17] | [12] | [18] | [14]

CCC(=O)OCCc1ccccc1
inactive: [1] | [2] | [3] | [4] | [16] | [5] | [7] | [18] | [13] | [14] | [19]

— PubChem BioAssay (Tox21)
